Test results reported in PubChem BioAssay AID1159580 (chemical genetic matrix, 2015).
In all, about 5,500 compounds went through this assay and about 2,000 (36%) were called active. Another 18% or so got no clear call; they are omitted. No stated cut-off is given here; in the data, active means normalized growth mostly below about 0.91 (no sharp cut-off); inconclusive means no clear call, values can overlap the other calls; inactive means mostly above about 0.92. The list shows a part of the results.

Experiment: chemical genetic growth profiling, strain panel (AID 1159580);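 further: tested at 20 µM; growth read once vehicle control cultures reached saturation at 30 °C; 1 = growth at the plate median or of vehicle wells; lower values mean less growth of the strain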
Settings: growth OD

Measured: normalized growth

COc1ccc(-c2cc(=O)c3ccccc3o2)cc1
active: S. cerevisiae deletion strains, locus YKL009W, strain mrt4, hits give low values 0.824 | S. cerevisiae deletion strains, locus YKL068W, hits give low values 0.93 | S. cerevisiae deletion strains, locus YKL085W, strain MDH1 (second series), hits give low values 0.914 | S. cerevisiae deletion strains, locus YKL085W, strain MDH1, hits give low values 0.914 | S. cerevisiae deletion strains, locus YKL160W, strain elf1, hits give low values 0.742 | S. cerevisiae deletion strains, locus YKR001C, strain vps1, hits give low values 0.354 | S. cerevisiae deletion strains, locus YKR026C, strain gcn3, hits give low values 0.92 | S. cerevisiae deletion strains, locus YKR091W, strain srl3, hits give low values 0.93 | S. cerevisiae deletion strains, locus YLL001W, strain dnm1, hits give low values 0.763 | S. cerevisiae deletion strains, locus YLL026W, hits give low values 0.9 | S. cerevisiae deletion strains, locus YLL041C, strain sdh2, hits give low values 0.927 | S. cerevisiae deletion strains, locus YLR027C, strain aat2, hits give low values 0.84 | S. cerevisiae deletion strains, locus YLR039C, strain RIC1, hits give low values 0.405 | S. cerevisiae deletion strains, locus YLR058C, strain SHM2, hits give low values 0.741 | S. cerevisiae deletion strains, locus YLR102C, strain apc9, hits give low values 0.916 | S. cerevisiae deletion strains, locus YLR221C, strain rsa3, hits give low values 0.749 | S. cerevisiae deletion strains, locus YLR258W, strain gsy2, hits give low values 0.823 | S. cerevisiae deletion strains, locus YLR262C, strain YPT6 (second series), hits give low values 0.538 | S. cerevisiae deletion strains, locus YLR262C, strain YPT6, hits give low values 0.406 | S. cerevisiae deletion strains, locus YLR268W, strain sec22, hits give low values 0.727 | S. cerevisiae deletion strains, locus YLR320W, strain mms22, hits give low values 0.449 | S. cerevisiae deletion strains, locus YLR330W, strain CHS5, hits give low values 0.659 | S. cerevisiae deletion strains, locus YLR342W, strain FKS1 (second series), hits give low values 0.512 | S. cerevisiae deletion strains, locus YLR342W, strain FKS1, hits give low values 0.861 | S. cerevisiae deletion strains, locus YLR371W, strain rom2, hits give low values 0.834 | S. cerevisiae deletion strains, locus YLR384C, strain iki3, hits give low values 0.916 | S. cerevisiae deletion strains, locus YLR418C, strain cdc73, hits give low values 0.612 | S. cerevisiae deletion strains, locus YML016C, strain PPZ1, hits give low values 0.89 | S. cerevisiae deletion strains, locus YML032C, strain rad52, hits give low values 0.697 | S. cerevisiae deletion strains, locus YML120C, strain ndi1, hits give low values 0.785 | S. cerevisiae deletion strains, locus YML124C, strain tub3, hits give low values 0.922 | S. cerevisiae deletion strains, locus YMR058W, strain fet3, hits give low values 0.804 | S. cerevisiae deletion strains, locus YMR078C, strain ctf18, hits give low values 0.753 | S. cerevisiae deletion strains, locus YMR129W, hits give low values 0.92 | S. cerevisiae deletion strains, locus YMR205C, strain PFK2, hits give low values 0.668 | S. cerevisiae deletion strains, locus YMR223W, strain ubp8, hits give low values 0.784 | S. cerevisiae deletion strains, locus YMR231W, strain pep5, hits give low values 0.921 | S. cerevisiae deletion strains, locus YMR307W, strain GAS1, hits give low values 0.397 | S. cerevisiae deletion strains, locus YNL067W, strain RPL9B, hits give low values 0.688 | S. cerevisiae deletion strains, locus YNL071W, strain lat1, hits give low values 0.48 | S. cerevisiae deletion strains, locus YNL153C, strain GIM3, hits give low values 0.615 | S. cerevisiae deletion strains, locus YNL209W, strain ssb2, hits give low values 0.873 | S. cerevisiae deletion strains, locus YNL233W, strain BNI4, hits give low values 0.629 | S. cerevisiae deletion strains, locus YNL248C, strain rpa49, hits give low values 0.833 | S. cerevisiae deletion strains, locus YNL271C, strain bni1, hits give low values 0.884 | S. cerevisiae deletion strains, locus YNL298W, strain CLA4, hits give low values 0.881 | S. cerevisiae deletion strains, locus YNL307C, strain MCK1, hits give low values 0.136 | S. cerevisiae deletion strains, locus YNL322C, strain KRE1 (second series), hits give low values 0.902 | S. cerevisiae deletion strains, locus YNL322C, strain KRE1, hits give low values 0.792 | S. cerevisiae deletion strains, locus YNR049C, strain mso1, hits give low values 0.914 | S. cerevisiae deletion strains, locus YNR052C, strain pop2, hits give low values 0.853 | S. cerevisiae deletion strains, locus YOL147C, strain pex11, hits give low values 0.819 | S. cerevisiae deletion strains, locus YOR001W, strain rrp6, hits give low values 0.809 | S. cerevisiae deletion strains, locus YOR061W, strain CKA2, hits give low values 0.851 | S. cerevisiae deletion strains, locus YOR069W, strain VPS5, hits give low values 0.729 | S. cerevisiae deletion strains, locus YOR070C, strain gyp1, hits give low values 0.818 | S. cerevisiae deletion strains, locus YOR080W, strain dia2, hits give low values 0.906 | S. cerevisiae deletion strains, locus YOR083W, strain WHI5, hits give low values 0.71 | S. cerevisiae deletion strains, locus YOR106W, strain vam3, hits give low values 0.733 | S. cerevisiae deletion strains, locus YOR136W, strain idh2, hits give low values 0.895 | S. cerevisiae deletion strains, locus YOR144C, strain elg1, hits give low values 0.911 | S. cerevisiae deletion strains, locus YOR184W, strain ser1, hits give low values 0.474 | S. cerevisiae deletion strains, locus YOR265W, strain rbl2, hits give low values 0.879 | S. cerevisiae deletion strains, locus YOR270C, strain vph1, hits give low values 0.328 | S. cerevisiae deletion strains, locus YOR290C, strain snf2, hits give low values 0.689 | S. cerevisiae deletion strains, locus YPL051W, strain arl3, hits give low values 0.674 | S. cerevisiae deletion strains, locus YPL078C, strain atp4, hits give low values 0.695 | S. cerevisiae deletion strains, locus YPL240C, strain hsp82, hits give low values 0.893 | S. cerevisiae deletion strains, locus YPL241C, strain CIN2, hits give low values 0.839 | S. cerevisiae deletion strains, locus YPR119W, strain clb2, hits give low values 0.93 | S. cerevisiae deletion strains, locus YPR163C, strain tif3, hits give low values 0.543 | S. cerevisiae deletion strains, locus YPR167C, strain met16, hits give low values 0.727 | S. cerevisiae deletion strains, strain wtn01, hits give low values 0.816 | S. cerevisiae strains, strain wild type, hits give low values 0.682
inactive: S. cerevisiae deletion strains, locus YJR066W, strain TOR1, hits give low values 0.873 | S. cerevisiae deletion strains, locus YLR113W, strain HOG1, hits give low values 1.06 | S. cerevisiae deletion strains, locus YLR357W, strain rsc2, hits give low values 1.03 | S. cerevisiae deletion strains, locus YLR370C, strain arc18, hits give low values 0.922 | S. cerevisiae deletion strains, locus YMR125W, strain sto1, hits give low values 0.932 | S. cerevisiae deletion strains, locus YNL183C, strain NPR1, hits give low values 0.874 | S. cerevisiae deletion strains, locus YNL250W, strain rad50, hits give low values 0.921 | S. cerevisiae deletion strains, locus YOL012C, strain htz1 0.926 | S. cerevisiae deletion strains, locus YOR231W, strain MKK1, hits give low values 0.991 | S. cerevisiae deletion strains, locus YOR316C, strain cot1, hits give low values 0.925 | S. cerevisiae deletion strains, locus YPL106C, strain sse1, hits give low values 1.05 | S. cerevisiae deletion strains, locus YPL256C, strain CLN2, hits give low values 1.02 | S. cerevisiae deletion strains, locus YPR141C, strain kar3, hits give low values 0.94
